Laboratory results: PubChem BioAssay (NCI)
About 83,000 compounds went through this panel and 20% of them were active in at least one assay; those are over-represented in the sample as a whole.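 A percent growth of 40 corresponds to 60% growth inhibition; 0 means no net growth; -100 means all cells died. Active threshold: below 10.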 A number with no mark means an inactive call. The source made the active and inactive calls.

The molecules below were run on HL-60(TB) leukemia (assay: NCI-60 one-dose screen, 48 h (100 = growth as untreated, 0 = no growth, -100 = all killed)). Conditions: 10 µM unless noted.
For `CCCCCCCCCCCCCCCCCCOCC(COCCOCC[N+]1(CCCCCC(=O)[O-])CCCC1)Oc1ncccn1` (stereo not given), the growth was -32.2% (active).
`O=C(O)c1cccc(N/C=C/C(=O)c2cc3cc(Br)ccc3oc2=O)c1` gave a growth of 99.8%.
In the case of `CCN(CC)CCCNc1cccc2c(C)cc(OC)nc12`, the growth is reported as 106%.
`CCOC(=O)C/C(C)=N\O` gave a growth of 94.5%.
Molecule `Cc1ccc(S(=O)(=O)N/N=C2\CC3CCC2(C)C3(C)C)cc1` (stereo not given) has a growth of 116%.
`COc1ccc(CNC(=O)c2c(C)n([O-])c3cc(F)c(F)cc3[n+]2=O)cc1` gave a growth of 101%.
`CCOC(=O)/C(=C(\C)N)C1CC(=O)NC1=O` (stereo not given) gave a growth of 99.9%.
In the case of `COc1cc(C2c3cc4c(cc3C3OC(=O)C2C3CO)OCO4)cc(OC)c1OC` (stereo not given), the growth is reported as -17.2% (active).
`COc1ccc(-c2nc(SCC(=O)c3ccc(Br)cc3)[nH]c(=O)c2C#N)cc1` gave a growth of 91.5%.
For `O=S(=O)(Nc1cc(F)cc(F)c1)c1ccc(-c2cnc(C3CC3)o2)cc1`, the growth was 9.05% (active).
`CC(C)(C)c1cc(C(C)(C)C)cc(S(=O)(=O)Nc2cc3ccccc3cc2C(=O)NCCN)c1` was tested, and the growth was -19.8% (active).
`O=C(CSc1nc2ccccc2[nH]1)Nc1ccc(-c2nc3ccccc3s2)c(Cl)c1` showed a growth of 62%.
In the case of `COc1cc(Cl)cc(-c2nn(-c3cccc(NC(=O)Nc4ccc(Cl)c(Cl)c4)c3)cc2-c2ccncc2)c1`, the growth is reported as -5.12% (active).
With `COc1cccc(-c2nc3sccn3c2-c2ccnc(NCCCNS(=O)(=O)c3cccc(Cl)c3)c2)c1` the growth was -9.87% (active).
In the case of `C=C1C(=O)O[C@H]2[C@H]1CC/C(CNC(=O)c1c[nH]c3ccc(F)cc13)=C\CC[C@@]1(C)O[C@@H]21`, the growth is reported as -35% (active).
For `N/C(=N\OC(=O)c1ccccc1)C(C(=O)NOC(=O)c1ccccc1)C1CCCCC1` (stereo not given), the growth was 1.73% (active).
`O=C1/C(=C/c2ccc(C(F)(F)F)cc2)COc2ccc(O)c(O)c21` was tested, and the growth was -26.1% (active).
`NC(=S)N/N=C\c1nccc2c(N)cccc12` was tested, and the growth was -10.4% (active).
`O=C(/C=C/c1ccco1)Nc1ncc(Cc2ccc(F)cc2)s1` was tested, and the growth was -41.6% (active).
For `COc1cc(C(=O)/C=C/c2cc(-c3ccc4c(c3)OCO4)n[nH]2)cc(OC)c1OC`, the growth was -16.6% (active).
`CCNC(=O)OCCc1c2ccccc2nc2ccccc12` gave a growth of 95.1%.
`CC/C=C\C[C@H](O)C/C=C1/C(=O)C=C[C@@H]1C/C=C\CCCCO` showed a growth of 36.4%.
With `CCOC(=O)c1ccccc1-c1c2ccc(=[N+](C)C)cc-2oc2cc(N(C)C)ccc12` the growth was -14.3% (active).
For `COc1cc(/C=C/C(=O)CC(=O)/C=C/c2ccc(OC(=O)C3C4CC5CC(C4)CC3C5)c(OC)c2)ccc1OC(=O)C1C2CC3CC(C2)CC1C3` (stereo not given), the growth was 94%.
`O=C1/C=C/[C@@H](O)[C@@H]2C[C@@H](O)C[C@H]2/C=C/CCC[C@H](CCc2cccc3ccccc23)O1` was tested, and the growth was -44.8% (active).
